Consider eight compounds from PubChem BioAssay (NCI).

What all share (test): NCI-60 one-dose screen, 48 h (100 = growth as untreated, 0 = no growth, -100 = all killed)
The subject of one experiment is RPMI-8226 leukemia. The conditions noted are these: 10 µM unless noted.
In another experiment the test system is OVCAR-8 ovarian. The conditions noted are these: 10 µM unless noted.
Another experiment relates to OVCAR-5 ovarian. The conditions noted are these: 10 µM unless noted.
The next experiment has as its system OVCAR-4 ovarian. The conditions noted are these: 10 µM unless noted.
Another experiment relates to SK-OV-3 ovarian. The conditions noted are these: 10 µM unless noted.
The subject of another experiment is IGROV1 ovarian. The conditions noted are these: 10 µM unless noted.
In the next experiment the test system is OVCAR-3 ovarian. The conditions noted are these: 10 µM unless noted.
The next experiment concerns HS 578T breast. The conditions noted are these: 10 µM unless noted.
In a further experiment the test system is NCI/ADR-RES ovarian. The conditions noted are these: 10 µM unless noted.
The test system of a further experiment is T-47D breast. The conditions noted are these: 10 µM unless noted.
The test system of a further experiment is BT-549 breast. The conditions noted are these: 10 µM unless noted.
In another experiment the test system is MDA-MB-435 melanoma. The conditions noted are these: 10 µM unless noted.
For another experiment, the system named is SW-620 colon. The conditions noted are these: 10 µM unless noted.
In another experiment the test system is MCF7 breast. The conditions noted are these: 10 µM.
The test system of the next experiment is HCT-116 colon. The conditions noted are these: 10 µM unless noted.
For the next experiment, the system named is HCC-2998 colon. The conditions noted are these: 10 µM unless noted.
In a further experiment the test system is KM12 colon. The conditions noted are these: 10 µM unless noted.

Each structure is given as a SMILES string. About 83,000 compounds went through this panel and 20% of them were active in at least one assay; those are over-represented in the sample as a whole.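 The endpoint reported here, percent growth, reads 100 for growth as untreated, 0 for no net growth and -100 for all cells dead.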 A number with no mark means an inactive call. The source made the active and inactive calls. Rule for the calls: active = growth percent below 10; inactive = the rest.

Take `O=C(Nc1ncc(Cc2cccc(C(F)(F)F)c2)s1)C1COc2ccccc2O1` (configuration not stated): the growth in the experiment on RPMI-8226 leukemia is 76.9%; in the experiment on OVCAR-8 ovarian it was 89.9%; with OVCAR-5 ovarian, 87.4%; in the experiment with OVCAR-4 ovarian, 84.6%; with SK-OV-3 ovarian, 100%; with IGROV1 ovarian it was 86.8%. In addition, the growth was 90.6% in the experiment on OVCAR-3 ovarian; 65.4% in the experiment on HS 578T breast; 87.3% in the experiment on NCI/ADR-RES ovarian; 67.1% in the experiment with T-47D breast; 90.7% in the experiment on BT-549 breast; 59.1% in the experiment with MDA-MB-435 melanoma. Also, the growth in the experiment on SW-620 colon was 81%; with MCF7 breast, 81.8%; in the experiment with HCT-116 colon, 83.3%; in the experiment with HCC-2998 colon, 98.5%; in the experiment with KM12 colon, 76%.

As for `COc1cc(-c2c3c(cn2S(=O)(=O)c2ccccc2)-c2nc(N)sc2CC3)cc(OC)c1OC`, the growth was 25.3% with RPMI-8226 leukemia; 32.7% with OVCAR-8 ovarian; 43.4% in the experiment on OVCAR-5 ovarian; 56% with OVCAR-4 ovarian; 12.6% in the experiment on SK-OV-3 ovarian; 31.6% in the experiment with IGROV1 ovarian. Further, the growth was -43.5% (active) in the experiment on OVCAR-3 ovarian; 23% with HS 578T breast; 14.9% in the experiment with NCI/ADR-RES ovarian; 44% with T-47D breast; 48.5% in the experiment with BT-549 breast; -32.1% (active) in the experiment with MDA-MB-435 melanoma. The growth was 25.6% in the experiment with SW-620 colon; 18.5% in the experiment with MCF7 breast; 24% in the experiment with HCT-116 colon; 45.5% in the experiment on HCC-2998 colon; 28.5% in the experiment with KM12 colon.

Turning to `Nc1ccn(C2O[C@H](CO)[C@@H](O)[C@H]2O)c(=O)n1` (some centres not stated), the growth is 49.8% in the experiment with RPMI-8226 leukemia; 58.5% in the experiment on OVCAR-8 ovarian; 104% in the experiment on OVCAR-5 ovarian; 72.3% in the experiment with OVCAR-4 ovarian; 90.2% in the experiment on SK-OV-3 ovarian; 82.9% in the experiment on IGROV1 ovarian. Besides, the growth in the experiment on OVCAR-3 ovarian is 88.7%; in the experiment on HS 578T breast, 106%; with NCI/ADR-RES ovarian it was 70.1%; in the experiment on T-47D breast, 99.2%; in the experiment with BT-549 breast it was 111%; in the experiment with MDA-MB-435 melanoma, 88.8%. Besides, the growth in the experiment with SW-620 colon was 72.7%; in the experiment with MCF7 breast, 63.1%; in the experiment on HCT-116 colon it was 64.4%; with HCC-2998 colon it was 99%; in the experiment on KM12 colon, 72.1%.

For the compound `COc1ccc(N(C)c2nc(N)nc3sc4c(c23)CCCC4)cc1`, the growth with RPMI-8226 leukemia is 25.3%; in the experiment on OVCAR-8 ovarian, 14%; with OVCAR-5 ovarian it was 49.8%; in the experiment on OVCAR-4 ovarian, 36.2%; in the experiment with SK-OV-3 ovarian it was 20.7%; with IGROV1 ovarian, 17.2%. Moreover, the growth is 1.77% (active) in the experiment with OVCAR-3 ovarian; 26.9% in the experiment with HS 578T breast; 2.25% (active) in the experiment on NCI/ADR-RES ovarian; 70.3% in the experiment on T-47D breast; 24% in the experiment on BT-549 breast; -9.59% (active) in the experiment on MDA-MB-435 melanoma. The growth in the experiment with SW-620 colon was 28.7%; with MCF7 breast, 15.2%; in the experiment with HCT-116 colon, 1.18% (active); in the experiment with HCC-2998 colon it was 7.08% (active); in the experiment on KM12 colon it was 7.2% (active).

As to `COc1cccc2cc(N(C)c3nc(C)nc4ccsc34)ccc12`, the growth with RPMI-8226 leukemia is 12.5%; in the experiment on OVCAR-8 ovarian, 6.47% (active); in the experiment on OVCAR-5 ovarian, 43.7%; with OVCAR-4 ovarian it was 35.5%; in the experiment on SK-OV-3 ovarian, 22.9%; in the experiment on IGROV1 ovarian, 15.5%. Besides, the growth in the experiment with OVCAR-3 ovarian is 3.88% (active); in the experiment on HS 578T breast, 17.7%; with NCI/ADR-RES ovarian, -6.94% (active); in the experiment on T-47D breast it was 60%; with MDA-MB-435 melanoma, -16.1% (active); in the experiment on SW-620 colon it was 22.3%. In addition, the growth in the experiment with MCF7 breast was 16.9%; with HCT-116 colon it was -0.926% (active); with HCC-2998 colon it was 7.08% (active); in the experiment on KM12 colon it was -1.06% (active).

Consider `O=c1oc2ccc(-c3ccc(F)cc3F)cc2c(=O)n1-c1ccc(Cl)c(C(F)(F)F)c1`, for which the growth in the experiment on RPMI-8226 leukemia is 3.09% (active); with OVCAR-8 ovarian, 8.57% (active); in the experiment with OVCAR-5 ovarian, 74.8%; with OVCAR-4 ovarian, 21.6%; in the experiment with SK-OV-3 ovarian, -9.2% (active); with IGROV1 ovarian, 35.3%. In addition, the growth was 7.34% (active) in the experiment with OVCAR-3 ovarian; 14.6% with HS 578T breast; 6.43% (active) with NCI/ADR-RES ovarian; -11% (active) in the experiment with T-47D breast; 7.88% (active) in the experiment on MDA-MB-435 melanoma; 14.6% in the experiment on SW-620 colon. In addition, the growth is 7.27% (active) in the experiment with MCF7 breast, 6.47% (active) with HCT-116 colon, 25.6% in the experiment on HCC-2998 colon and 3.84% (active) in the experiment on KM12 colon.

For `CN1CCN(c2nc(Nc3ccc(O)cc3)nc3ccccc23)CC1`, the growth is 32.7% with RPMI-8226 leukemia; 30.1% in the experiment on OVCAR-8 ovarian; 82.5% in the experiment on OVCAR-5 ovarian; 82.9% in the experiment on OVCAR-4 ovarian; 57.2% in the experiment with SK-OV-3 ovarian; 52.1% in the experiment with IGROV1 ovarian. The growth with OVCAR-3 ovarian was 59.5%; with HS 578T breast, 89.2%; in the experiment with NCI/ADR-RES ovarian it was 51.1%; in the experiment with T-47D breast, 82.2%; in the experiment with BT-549 breast it was 70.8%; in the experiment on SW-620 colon it was 57.2%. Further, the growth with MCF7 breast is 44.9%; in the experiment on HCT-116 colon it was 94.6%; in the experiment on HCC-2998 colon, 46.1%; in the experiment with KM12 colon, 65.6%.

Regarding `OC(c1ccccc1)c1nnc(SCc2ccccc2)n1Cc1ccccc1` (configuration not stated), the growth in the experiment with RPMI-8226 leukemia is 72.5%; in the experiment with OVCAR-8 ovarian, 98.8%; in the experiment with OVCAR-5 ovarian, 92.8%; in the experiment on OVCAR-4 ovarian it was 81.6%; in the experiment with SK-OV-3 ovarian it was 90%; in the experiment with IGROV1 ovarian it was 93.7%. Moreover, the growth with OVCAR-3 ovarian was 103%; in the experiment on HS 578T breast, 94%; with NCI/ADR-RES ovarian, 92.8%; in the experiment on T-47D breast, 85.2%; with BT-549 breast, 88.4%; in the experiment with MDA-MB-435 melanoma, 97.8%. Besides, the growth is 105% with SW-620 colon, 92.9% in the experiment on MCF7 breast, 92.2% in the experiment with HCT-116 colon and 108% in the experiment on KM12 colon.
